Assay results reported in the supplement of paper PMC10849652.
Targets with a hit are over-represented here; the source holds about 7,900 in all. About 0.6% of all pairs of compound and target were hits. A number with no mark means an inactive call.

Columns and labels:
Experiment in all cases: log2 fold change, soluble protein after heating vs DMSO (PISA); higher = thermal stabilisation; K562 cells, 10 uM, 30 min; active = over 0.2 and 3.5 SD of the protein, either way, in both replicates (recomputed)
[1] = compound: CS(=O)(=O)c1ccc(-c2cnc(N)c(C(=O)Nc3ccccc3)n2)cc1
Procedure, shortened: (§1)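 Quantification of soluble protein used TMTpro 16plex LC-MS/MS, with channel sums equalised. Samples were the supernatant after 21,000xg for 90 min of pooled aliquots from K562 cells (2×10^6 cells/mL) treated with 10 μM compound for 30 min, heated for 3 min over 48°C-58°C, and extracted in PBS with 0.5% NP-40 at 4°C. Values, from duplicates, describe thermal stability against control samples on a log2 fold-change scale.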

[2] = compound: C[C@@H]1COCCN1C2=NC(=NC(=C2)C3(CC3)S(=O)(=O)C)C4=C5C=CNC5=CC=C4
Procedure, shortened: as §1

[3] = compound: C[C@H](C1=CC=C(C=C1)C(=O)NC2=C3C=CNC3=NC=C2)N
Procedure, shortened: as §1

[4] = compound: C[C@H](Nc1ncnc2nc[nH]c12)c1cc2cccc(Cl)c2c(=O)n1-c1ccccc1 [duvelisib]
Procedure, shortened: as §1

[5] = compound: Cc1cc(Nc2cc(CN3CCOCC3)c3nc(C)c(Cc4ccc(Cl)cc4F)n3n2)n[nH]1 [gandotinib]
Procedure, shortened: as §1

[6] = compound: Cc1cc(Nc2cc(N3CCN(C)CC3)nc(Sc3ccc(NC(=O)C4CC4)cc3)n2)n[nH]1 [tozasertib]
Procedure, shortened: as §1

[7] = compound: Cc1cc(SCc2sc(-c3ccc(C(F)(F)F)cc3)nc2C)ccc1OCC(=O)O
Procedure, shortened: as §1

[8] = compound: Cc1ccc(C(=O)N(CCCN)[C@@H](c2nc3cc(Cl)ccc3c(=O)n2Cc2ccccc2)C(C)C)cc1 [ispinesib]
Procedure, shortened: as §1

[9] = compound: C[C@@H](Oc1cc(-c2cnn(C3CCNCC3)c2)cnc1N)c1c(Cl)ccc(F)c1Cl [crizotinib]
Procedure, shortened: as §1

[10] = compound: Cc1ccc(-n2nc(C(C)(C)C)cc2NC(=O)Nc2ccc(OCCN3CCOCC3)c3ccccc23)cc1 [doramapimod]
Procedure, shortened: as §1

UniProt P30305, sequence (P30305 whole entry, looked up): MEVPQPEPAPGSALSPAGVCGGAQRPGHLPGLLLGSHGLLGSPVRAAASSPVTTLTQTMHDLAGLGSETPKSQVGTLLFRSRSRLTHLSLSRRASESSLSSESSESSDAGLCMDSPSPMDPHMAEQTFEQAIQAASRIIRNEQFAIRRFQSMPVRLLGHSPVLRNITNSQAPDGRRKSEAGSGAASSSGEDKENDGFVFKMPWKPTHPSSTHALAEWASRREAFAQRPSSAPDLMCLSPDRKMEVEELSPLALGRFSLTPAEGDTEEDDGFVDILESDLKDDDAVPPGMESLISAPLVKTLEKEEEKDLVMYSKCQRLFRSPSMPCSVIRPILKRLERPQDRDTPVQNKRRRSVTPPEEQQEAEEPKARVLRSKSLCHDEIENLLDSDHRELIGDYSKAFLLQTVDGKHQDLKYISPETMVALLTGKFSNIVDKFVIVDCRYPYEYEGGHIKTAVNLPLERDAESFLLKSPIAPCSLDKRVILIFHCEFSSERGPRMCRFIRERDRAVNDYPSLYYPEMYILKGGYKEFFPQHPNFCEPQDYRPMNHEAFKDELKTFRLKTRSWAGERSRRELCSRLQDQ
UniProt Q9BWU1, sequence (Q9BWU1 whole entry, looked up): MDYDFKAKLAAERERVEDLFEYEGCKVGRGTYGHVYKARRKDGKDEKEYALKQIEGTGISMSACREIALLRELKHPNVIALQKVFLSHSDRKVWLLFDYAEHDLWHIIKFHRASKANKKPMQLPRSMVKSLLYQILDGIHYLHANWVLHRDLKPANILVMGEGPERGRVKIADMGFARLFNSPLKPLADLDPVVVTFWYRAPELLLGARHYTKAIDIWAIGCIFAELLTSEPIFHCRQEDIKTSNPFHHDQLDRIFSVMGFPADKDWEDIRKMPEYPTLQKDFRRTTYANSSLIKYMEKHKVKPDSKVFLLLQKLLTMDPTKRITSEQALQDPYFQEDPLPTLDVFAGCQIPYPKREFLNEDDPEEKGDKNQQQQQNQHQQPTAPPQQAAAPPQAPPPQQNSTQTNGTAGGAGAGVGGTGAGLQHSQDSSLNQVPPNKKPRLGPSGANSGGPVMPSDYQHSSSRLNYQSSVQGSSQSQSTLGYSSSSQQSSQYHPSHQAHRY
UniProt A8MTT3, sequence (A8MTT3 whole entry, looked up): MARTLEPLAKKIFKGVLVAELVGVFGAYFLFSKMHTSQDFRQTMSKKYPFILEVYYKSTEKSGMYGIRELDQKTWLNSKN
UniProt Q15417, sequence (Q15417 whole entry, looked up): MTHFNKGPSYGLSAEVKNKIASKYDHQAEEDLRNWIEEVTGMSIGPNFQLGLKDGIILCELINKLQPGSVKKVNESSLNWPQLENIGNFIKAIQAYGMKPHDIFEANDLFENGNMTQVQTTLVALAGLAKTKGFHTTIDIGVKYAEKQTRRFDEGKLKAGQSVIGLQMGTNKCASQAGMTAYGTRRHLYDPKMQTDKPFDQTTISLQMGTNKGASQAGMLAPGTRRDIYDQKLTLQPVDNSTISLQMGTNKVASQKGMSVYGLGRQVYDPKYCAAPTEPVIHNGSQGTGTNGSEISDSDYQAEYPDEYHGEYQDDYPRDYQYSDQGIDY
UniProt Q9UIB8, sequence (Q9UIB8 whole entry, looked up): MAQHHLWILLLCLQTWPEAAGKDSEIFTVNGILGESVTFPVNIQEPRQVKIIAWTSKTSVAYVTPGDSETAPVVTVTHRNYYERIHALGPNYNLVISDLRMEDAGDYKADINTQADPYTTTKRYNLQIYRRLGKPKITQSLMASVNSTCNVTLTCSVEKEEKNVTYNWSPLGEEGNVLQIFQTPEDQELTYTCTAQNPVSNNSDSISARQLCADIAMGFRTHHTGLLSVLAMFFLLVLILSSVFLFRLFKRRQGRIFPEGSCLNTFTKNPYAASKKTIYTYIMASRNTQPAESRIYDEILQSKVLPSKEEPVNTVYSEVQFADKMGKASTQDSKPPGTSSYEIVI
UniProt P51911, sequence (P51911 whole entry, looked up): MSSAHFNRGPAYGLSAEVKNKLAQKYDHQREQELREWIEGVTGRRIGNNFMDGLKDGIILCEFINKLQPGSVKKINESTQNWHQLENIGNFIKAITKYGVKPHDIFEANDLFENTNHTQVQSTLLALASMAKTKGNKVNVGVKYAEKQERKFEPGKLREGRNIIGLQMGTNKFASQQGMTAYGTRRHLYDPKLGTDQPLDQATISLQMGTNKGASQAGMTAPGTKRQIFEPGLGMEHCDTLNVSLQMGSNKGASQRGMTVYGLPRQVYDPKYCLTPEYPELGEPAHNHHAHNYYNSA
UniProt P51795, sequence (P51795 whole entry, looked up): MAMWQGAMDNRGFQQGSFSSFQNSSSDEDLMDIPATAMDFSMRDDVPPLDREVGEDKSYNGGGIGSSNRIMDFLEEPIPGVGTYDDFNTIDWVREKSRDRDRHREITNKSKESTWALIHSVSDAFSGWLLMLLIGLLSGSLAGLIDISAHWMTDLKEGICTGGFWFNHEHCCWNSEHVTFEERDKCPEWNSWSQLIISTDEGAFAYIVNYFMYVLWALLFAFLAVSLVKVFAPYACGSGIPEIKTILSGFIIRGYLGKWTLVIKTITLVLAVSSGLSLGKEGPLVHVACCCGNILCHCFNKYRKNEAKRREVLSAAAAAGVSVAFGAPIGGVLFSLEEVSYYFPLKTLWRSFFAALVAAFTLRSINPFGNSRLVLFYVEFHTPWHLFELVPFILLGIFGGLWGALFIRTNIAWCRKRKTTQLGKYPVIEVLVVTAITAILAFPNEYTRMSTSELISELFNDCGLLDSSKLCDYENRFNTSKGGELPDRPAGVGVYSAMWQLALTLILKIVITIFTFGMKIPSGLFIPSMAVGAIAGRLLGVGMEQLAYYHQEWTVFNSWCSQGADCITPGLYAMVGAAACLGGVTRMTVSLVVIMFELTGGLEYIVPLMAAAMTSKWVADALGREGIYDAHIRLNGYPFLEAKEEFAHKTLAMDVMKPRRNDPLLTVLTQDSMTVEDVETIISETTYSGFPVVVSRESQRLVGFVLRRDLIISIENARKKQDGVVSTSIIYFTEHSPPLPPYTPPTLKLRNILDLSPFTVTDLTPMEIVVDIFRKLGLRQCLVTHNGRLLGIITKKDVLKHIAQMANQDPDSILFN
UniProt O95628, sequence (O95628 whole entry, looked up): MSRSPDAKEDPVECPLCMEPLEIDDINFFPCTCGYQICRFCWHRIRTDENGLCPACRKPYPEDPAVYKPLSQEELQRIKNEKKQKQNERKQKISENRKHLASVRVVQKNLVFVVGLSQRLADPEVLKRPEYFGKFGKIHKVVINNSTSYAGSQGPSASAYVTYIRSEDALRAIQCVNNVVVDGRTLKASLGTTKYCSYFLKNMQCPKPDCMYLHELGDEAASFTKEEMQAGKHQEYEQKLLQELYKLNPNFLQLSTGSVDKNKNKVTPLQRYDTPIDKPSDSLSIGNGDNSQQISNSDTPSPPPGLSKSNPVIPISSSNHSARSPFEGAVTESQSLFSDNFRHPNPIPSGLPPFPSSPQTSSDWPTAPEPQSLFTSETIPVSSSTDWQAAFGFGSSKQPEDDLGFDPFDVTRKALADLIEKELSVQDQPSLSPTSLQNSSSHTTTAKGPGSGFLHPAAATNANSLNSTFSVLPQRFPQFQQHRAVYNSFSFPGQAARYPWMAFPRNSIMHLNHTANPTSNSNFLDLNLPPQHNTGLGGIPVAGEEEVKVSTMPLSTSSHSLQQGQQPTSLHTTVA
UniProt O95273, sequence (O95273 whole entry, looked up): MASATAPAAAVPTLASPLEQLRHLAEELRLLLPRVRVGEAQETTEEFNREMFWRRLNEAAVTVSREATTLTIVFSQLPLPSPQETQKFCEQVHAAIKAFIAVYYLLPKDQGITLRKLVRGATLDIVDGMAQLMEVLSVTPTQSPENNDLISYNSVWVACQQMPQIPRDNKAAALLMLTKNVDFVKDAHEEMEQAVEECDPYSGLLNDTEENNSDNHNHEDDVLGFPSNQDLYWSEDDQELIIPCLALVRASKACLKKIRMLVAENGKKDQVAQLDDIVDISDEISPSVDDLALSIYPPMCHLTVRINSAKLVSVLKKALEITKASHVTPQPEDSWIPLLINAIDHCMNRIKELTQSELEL
UniProt Q14677, sequence (Q14677 whole entry, looked up): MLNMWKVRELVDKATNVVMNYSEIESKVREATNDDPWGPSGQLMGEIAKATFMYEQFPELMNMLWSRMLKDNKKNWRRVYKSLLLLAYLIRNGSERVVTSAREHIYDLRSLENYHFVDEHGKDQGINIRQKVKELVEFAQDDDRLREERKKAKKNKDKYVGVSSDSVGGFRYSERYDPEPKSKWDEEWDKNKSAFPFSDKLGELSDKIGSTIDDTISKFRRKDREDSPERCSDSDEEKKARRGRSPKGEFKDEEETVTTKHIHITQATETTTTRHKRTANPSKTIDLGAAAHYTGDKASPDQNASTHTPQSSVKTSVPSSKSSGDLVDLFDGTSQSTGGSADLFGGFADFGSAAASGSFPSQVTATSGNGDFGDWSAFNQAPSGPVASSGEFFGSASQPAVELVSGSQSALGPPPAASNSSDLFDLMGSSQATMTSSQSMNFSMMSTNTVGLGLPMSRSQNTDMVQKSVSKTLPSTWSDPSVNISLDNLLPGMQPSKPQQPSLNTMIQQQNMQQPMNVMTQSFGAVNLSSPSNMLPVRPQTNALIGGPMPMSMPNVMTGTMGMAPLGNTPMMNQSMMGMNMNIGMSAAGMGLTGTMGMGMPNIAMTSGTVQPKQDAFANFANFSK
UniProt P33552, sequence (P33552 whole entry, looked up): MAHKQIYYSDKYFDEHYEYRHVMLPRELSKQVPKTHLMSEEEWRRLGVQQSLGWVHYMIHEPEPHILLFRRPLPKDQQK
UniProt Q9UBY8, sequence (Q9UBY8 whole entry, looked up): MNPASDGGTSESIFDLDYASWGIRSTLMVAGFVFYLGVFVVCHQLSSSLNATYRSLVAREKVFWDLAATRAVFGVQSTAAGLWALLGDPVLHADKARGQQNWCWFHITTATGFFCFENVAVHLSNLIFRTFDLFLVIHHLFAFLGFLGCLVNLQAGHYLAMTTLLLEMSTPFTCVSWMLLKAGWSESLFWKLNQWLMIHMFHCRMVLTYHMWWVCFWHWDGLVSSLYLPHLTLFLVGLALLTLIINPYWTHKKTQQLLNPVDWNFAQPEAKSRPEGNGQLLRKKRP

Target	log2 fold change [1]	log2 fold change [2]	log2 fold change [3]	log2 fold change [4]	log2 fold change [5]	log2 fold change [6]	log2 fold change [7]	log2 fold change [8]	log2 fold change [9]	log2 fold change [10]
CNN3 (UniProt Q15417)	0.044	0.075	-0.066	-0.02	-0.1	0.069	0.15			
CCND3 (UniProt P30281)		-0.271	0.096	0.014	-0.027	-0.058	0.058	-0.116		
CORO2A (UniProt Q92828)	-0.085		0.101	0.061	0.061	-0.028	0.023	-0.046		
CFAP47 (UniProt Q6ZTR5)		0.099		-0.027			-0.302			
CDK19 (UniProt Q9BWU1)	0.042	0.03	0.401	-0.089	-0.051	-0.197	0.034	0.291		
CREB3L2 (UniProt Q70SY1)		-0.076	-0.26			-0.132		-0.342	0.098	0.128
CDC25B isoform 4 (UniProt P30305)	-0.104	-0.216	-0.057		0.122			0.019		0.132
CCDC82 (UniProt Q8N4S0)		-0.174	0.015	-0.223		-0.106	-0.119	-0.026	0.148	-0.165
CA1 (UniProt E5RIF9)		-0.134		0.055		-0.153	-0.613			
CLCN5 isoform 2 (UniProt P51795)			-0.123	0.188	-0.083	0.122	-0.049	-0.419 (active)	-0.321	-0.03
CASK (UniProt O14936)				0.049			-0.039			0.034
CCNDBP1 (UniProt O95273)	0.016		0.06	0.016	-0.066	0.1	0.043	-0.029		
CLINT1 (UniProt Q14677)			0.005	-0.08		0.074	-0.155		0.166	0.154
CD84 (UniProt Q9UIB8)	0.049	-0.201	-0.149	0.036		-0.055	0.056			
CARD9 (UniProt Q9H257)								-0.398	-0.023	0.135
CCDC187, A0A1W2PQX5		-0.042			-0.352			0.274		
CPNE5 (UniProt Q9HCH3)			0.148			0.374				
CNN1 (UniProt P51911)	-0.052	0.045	-0.121		-0.673 (active)	-0.151				
CLN8 (UniProt Q9UBY8)	-0.006		0.161	0.049	-0.1	-0.05	-0.09	-0.15		
CNOT4 isoform 9 (UniProt O95628)			0.484 (active)	-0.076	-0.059	-0.028	-0.086	-0.102	-0.094	0.274
CNRIP1 (UniProt Q96F85)		0.209						-0.147		
CRMP1 isoform 2 (UniProt Q14194)	0.024		0.08	0.208	-0.132	-0.602	-0.003			
CKS2 (UniProt P33552)				0.01	-0.272	-0.094	-0.038			
CEBPZOS (UniProt A8MTT3)				0.055	-0.189	-0.031	-0.013	0.016	0.26 (active)	0.066
